Broadly, the inhibition is the change of the read-out against control, counted positive when it falls.

The structures appear in SMILES notation. Hit rate of the full screen: of about 300,000 compounds, about 2,700 (0.9%) were called active.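 The calls were made as follows: active = mean inhibition of at least 30% with at least half of replicates also reaching 30%; inconclusive = no clear call, values can overlap the other calls; inactive = the rest.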 Shown is part of a subset that was picked to be rich in actives.

The target in the assay is Golgi-associated PDZ and coiled-coil motif-containing protein (Homo sapiens) (UniProt Q9HD26). In words: blockade of CAL PDZ-reporter peptide interaction – biochemical, fluorescence polarization, untagged CAL PDZ, HTS, primary screen (AID 602252).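 Also: 0% = DMSO neutral control and 100% = excess unlabeled competitor peptide PRC23.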 Conditions: purified CAL PDZ, TMR-peptide fluorescence polarization, 1 h; at 24.9 µM; active compounds read high.
In the case of `COc1cccc(-n2c(SCC(=O)NC3CCS(=O)(=O)C3)nc3ccccc3c2=O)c1` (stereo not given), the inhibition is -4.98% (inactive).
As for `C[C@H](NC(=O)c1ccccc1)C(=O)OCC(=O)c1c[nH]c2ccccc12`, the inhibition is -2.85% (inactive).
To `Cc1ccc(CNC(=O)C(=O)c2cn(CC(=O)N3CCOCC3)c3ccccc23)cc1` belongs -3.01% (inactive); to `Cc1ccc(C(=O)N2CCCC(c3ccccc3)=N2)cc1`, 4.38% (inactive); to `Cc1c(Cl)cccc1NC(=S)NCc1ccc2c(c1)OCO2`, 51.1% (active).
Next, `O=C(c1ccc(N2CCOCC2)c([N+](=O)[O-])c1)N1CCN(c2ccccc2F)CC1`: -2.67% (inactive); `CCN1C[C@@H]2[C@@H]3C(=O)N(C)C(=O)[C@@H]3[C@](C)(C1=O)N2C(=O)c1ccccc1`: -2.56% (inactive); `O=C1NCC(c2ccccc2)(c2ccccc2)C(=O)N1`: 41.9% (active).
Next, `CN(C)S(=O)(=O)c1cccc(NC(=O)COc2ccc3ccccc3c2)c1`: -3.42% (inactive); `CC(CN1CCOCC1)OC(=O)c1ccc(C(C)(C)C)cc1` (stereo not given): -3.82% (inactive); `O=C1c2oc3ccccc3c(=O)c2C(c2cccc(O)c2)N1c1ccccn1` (stereo not given): -1.77% (inactive).
Turning to `COc1cccc(NC(=O)c2ccccc2N(Cc2ccccc2)S(C)(=O)=O)c1`, the inhibition was 44.6% (active).
To `CC(=O)c1c(C)[nH]c(C(=O)OCC(=O)Nc2cc(S(=O)(=O)N3CCCCC3)ccc2C)c1C` belongs -0.974% (inactive).
To `CC/C(=C(/c1ccccc1)c1ccc(OCC[N+](C)(C)C)cc1)c1ccccc1` belongs 5.44% (inactive); to `COc1ccc(CNc2nc(NCc3ccc(OC)cc3)c3ncn(C4CCCC4)c3n2)cc1`, 2.25% (inactive).
Next, `O=C1[C@@H](c2ccccc2)[C@@H](c2ccccc2)N1c1cccnc1`: -3.46% (inactive); `O=C(Cn1cnc2cc([N+](=O)[O-])ccc2c1=O)NC(=O)NCc1ccccc1`: 65.7% (active).
With `COc1ccccc1CNC(=O)c1ccc(Cl)c(S(=O)(=O)N2CCCC2)c1`, the inhibition was -2.41% (inactive).
To `COC(=O)c1ccc(NC(=O)Nc2ccc(C)cc2)cc1` belongs -0.88% (inactive); to `O=C(NC1CCCC1)C1CC(=O)N(c2ccc(F)cc2)C1` (stereo not given), 53.1% (active); to `CCOc1cc(C(=O)N(Cc2ccccc2)c2ccc(C)cc2)ccc1OCC(=O)N1CCOCC1`, -2.56% (inactive).
To `CC(=O)OC1CCC2(C)C(=CCC3C4CC(=O)N(O)C(=O)C4(C)CCC32)C1` (stereo not given) belongs -3.51% (inactive).
To `CCC(C)NC(=O)CN(C1CCCCC1)S(C)(=O)=O` (stereo not given) belongs 7.29% (inactive); to `COc1ccccc1N1CCN(/N=C/c2ccc(O)cc2O)CC1`, 77.6% (active).
`C=Cn1c(C(=O)O)ccc1-c1ccc(OC)cc1`: the inhibition is 37.7% (active).
Next, `Cc1ccc(N=Cc2c(O)cc(C)oc2=O)c(C)c1`: -1.38% (inactive).
For `Cc1cccc(OCc2nnc(SCc3nc4cc(C(F)(F)F)ccc4c(=O)[nH]3)o2)c1`, the inhibition was 1.6% (inactive).
Next, `Cc1oc2nc(SCC(=O)NCc3cccnc3)nc(N)c2c1C`: -4.94% (inactive); `Cc1ccc(S(=O)(=O)NCCC(=O)Nc2ccc(C)c(Cl)c2)cc1C`: -1.6% (inactive).
Turning to `O=C(Nc1nnc(-c2ccccc2)o1)c1cccc(S(=O)(=O)N2CCOCC2)c1`, the inhibition was 7.28% (inactive).
Next, `O=c1ccnc(Nc2ccc(Cl)cc2)[nH]1`: -6.21% (inactive).
In the case of `O=C(COC(=O)CNC(=O)c1ccccc1F)NCC(F)(F)F`, the inhibition was -0.464% (inactive).
To `COC(=O)c1ccc(/C=C/c2c(-c3ccc(OC)cc3)sc3ccccc23)cc1` belongs 0.974% (inactive); to `COc1ccc(CNCCCNCc2ccc(OC)c(OC)c2)cc1OC`, 2.4% (inactive).
Next, `CCO[C@H]1OC(C(=O)N2CCOCC2)=C[C@@H](c2ccc3c(c2)OCO3)[C@@H]1CCCO`: 31.2% (active).
Next, `COc1cccc(NC(=O)c2ccccc2SC)c1`: 0.222% (inactive).
`Cc1ccc(OCC(=O)Nc2cccc3c2CCCC3)cc1C`: the inhibition was 1.05% (inactive).
As to `CC(=O)Nc1ccc(NC(=O)COc2ccc(-c3ccccc3)cc2)cc1`, the inhibition is -4.37% (inactive).
Turning to `NS(=O)(=O)c1ccc(CNC(=O)c2cccc(S(=O)(=O)N3CCc4ccccc43)c2)cc1`, the inhibition was -0.134% (inactive).
Take `Cc1ccc(OCCNC(=O)c2cccc(S(=O)(=O)N3CCN(Cc4ccccc4)CC3)c2)cc1`: the inhibition is -4.14% (inactive).
For `COc1ccc(OCC(=O)N2CCN(C(=O)COc3ccccc3)CC2)cc1`, the inhibition was -1.31% (inactive).
For `Cc1ccc(OCC(=O)Nc2ccc(C(=O)O)cc2NC(=O)COc2ccc(C)c(C)c2)cc1C`, the inhibition is 56.8% (active).
To `O=C(Cn1c(-c2cncs2)nc2ccccc21)NC1CCCC1` belongs 41.1% (active); to `O=C(Oc1ccccc1Cl)c1ccc(N2CCOCC2)c([N+](=O)[O-])c1`, -0.07% (inactive); to `CCOC(=O)N(Cc1ccccc1)C1CC1`, -3.68% (inactive).
Next, `COc1ccccc1-c1sc2ccccc2c1C#CC1(O)CCCCC1`: 0.068% (inactive); `CC(C)NC(=S)N1CCN(C(c2ccccc2)c2ccccc2)CC1`: -1.91% (inactive); `COc1cc(/C=C/C(=O)OCC(=O)c2ccccc2)cc(OC)c1OC`: -8.15% (inactive).
Next, `COc1ccc(S(=O)(=O)N2CCc3ccccc32)cc1C(=O)Nc1cc(S(C)(=O)=O)ccc1Cl`: -5.31% (inactive).
As to `CC(C)(C)Nc1c(N)c(=O)oc2ccccc12`, the inhibition is 3.5% (inactive).
On to `CC1(c2ccc3ccccc3c2)NC(=O)NC1=O` (stereo not given), for which the inhibition is -8.76% (inactive).
To `CCOC(=O)CNC(=O)/C=C/c1c(Cl)cccc1Cl` belongs -4.11% (inactive).
For `COc1cc(/C=C/c2ccc(/C=C/c3cc(OC)c(OC)c(OC)c3)cc2)cc(OC)c1OC`, the inhibition is -6.47% (inactive).
To `COc1ccc(OCc2cc(C(=O)N3CCCC3)no2)c2ccccc12` belongs -4.16% (inactive); to `CC(C)(C)c1nnc2sc(SCC(O)=C(C#N)c3nc4ccccc4[nH]3)nn2c1=O`, 43.7% (active).

The record behind these values is PubChem BioAssay AID602252 (Broad Institute, 2012).
